Source: PubChem
Only some compounds are listed: those with a hit (about 1.7% of all), similar ones and a draw of the others.
GLP-1R inv ag – GLP-1 receptor (human) inverse agonism | hit rate 1.6% among 410,000 | AID 624417 | Potency, µM (titrated, usually from 38.3 µM), for the others: at the top dose activity change, negative = inhibition, actives largely listed as inhibitors | HEK293 GLP-1R CRE-luciferase, luminescence, 24 h; GLP-1R form is constitutively active; further: on the % scale 0 is the no-effect control and ±100 the full control effect; nearly all actives have a fitted effect of over 55% in size
Target sequence (P43220 whole entry, looked up): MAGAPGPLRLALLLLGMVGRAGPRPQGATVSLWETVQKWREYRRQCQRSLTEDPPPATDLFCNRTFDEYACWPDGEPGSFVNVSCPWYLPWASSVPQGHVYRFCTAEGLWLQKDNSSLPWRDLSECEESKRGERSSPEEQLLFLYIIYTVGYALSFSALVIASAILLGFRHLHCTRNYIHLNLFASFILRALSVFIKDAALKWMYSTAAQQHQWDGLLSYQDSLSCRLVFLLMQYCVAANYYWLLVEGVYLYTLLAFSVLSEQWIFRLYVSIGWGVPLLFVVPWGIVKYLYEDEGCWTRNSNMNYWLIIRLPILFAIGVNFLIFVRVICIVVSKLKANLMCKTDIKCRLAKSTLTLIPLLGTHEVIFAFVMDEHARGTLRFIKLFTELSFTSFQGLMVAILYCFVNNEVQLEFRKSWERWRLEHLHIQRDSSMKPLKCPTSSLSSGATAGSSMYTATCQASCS
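HEK293 cells stably co-expressing constitutively active GLP-1R and a cAMP-responsive luciferase reporter were seeded in DMEM with 10% Nu serum, given compounds after 12 h, and incubated 24 h at 37 deg C. Luminescence was then read.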
PTHR1 agonist – agonists of human PTHR1 parathyroid hormone receptor. Potency, µM (highest dose often 115 µM), for inactives: top-dose activation, most hits filed as activators. AID 743266. Q03431. hit rate 0.075% among 410,000. HEK293 GP2 PTHR1 cells, GloSensor cAMP luminescence, 1 h; further: nearly all actives have a fitted effect of over 55% in size
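HEK-293-derived GP2 cells expressing PTHR1 and a GloSensor cAMP reporter, 3,000/well, plated overnight, given luciferin plus IBMX (each 0.5 mM as added) for 1 h at 37 °C, then compound for 1 h at 37 °C. Luminescence was read after 15 min at room temperature.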
HEK293 tox – cytotoxicity in counter-screen for GLP-1R inverse agonists; HEK293 cAMP-luciferase reporter cells, luminescence, 24 h; Potency, µM (top dose mostly 38.3 µM), for inactives: at the top dose activity change, negative = inhibition, hits mostly inhibitors; hit rate 0.13% among 410,000;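 further: loss of luciferase light is scored as toxicity; on the % scale 0 is the no-effect control and ±100 the full control effect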
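1536-well qHTS counterscreen of the MLSMR; 200 cells/uL, 12 h pre-incubation, 23 nL cpd, 24 h at 37 deg C 5% CO2, luciferase detection reagent, 12 min RT, luminescence. Inhibition = undesired.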
GLP-1R agonist – agonists of human GLP-1 receptor | AID 624172 | HEK293 GLP-1R CRE-luciferase, luminescence, 4-6 h; cells express a hypersensitive GLP-1R form | Potency, µM (titrated, usually from 45.6 µM), for inactives: at the top dose activation, usual class: activators | hit rate 0.007% among 380,000 | P43220; further: % of control where 0% means no effect
An asterisk follows results filed as active; i = inactive; ? = inconclusive; nt = no result given; [ ] = dose if it differs, or a comment. The call rests on the fitted dose curve; in most records, active means well fitted curve in the direction sought with a large enough effect; inconclusive means small, poorly fitted or top-dose-only effect, or another doubt; inactive means no such curve, though single readings can be large; an effect the other way counts as inactive or inconclusive. Potency means the concentration at half of the fitted maximal effect.

SMILES	GLP-1R inv ag	PTHR1 agonist	HEK293 tox	GLP-1R agonist
O=C(Nc1ccc(Br)cc1)N1CCC(CN2CCCC2)CC1	-24.9%	?	-0.9%	nt
O=C(Nc1cc(Cl)cc(Cl)c1)c1cc(S(=O)(=O)N2CCc3ccccc3C2)ccc1F	-7.6%	i	-6.8%	nt
CC(Oc1cccc(Br)c1)C(=O)NNC(=O)c1ccccn1 (stereo not given)	11.2µM*	-7.7%	?	0.9%
COCCCNC(=O)CN1C(=O)c2c(c3ccccc3n2C)C1c1ccc(OC)cc1 (stereo not given)	10.2%	i	15.3%	nt
O=[N+]([O-])c1cccnc1N1CCC(c2cc(-c3ccc(Cl)cc3Cl)n[nH]2)CC1	5.01µM*	i	-22.4%	-0.7%
CCOC(=O)CCC(=O)OC1C(OC2C(C)C(OC3CC(C)(OC)C(O)C(C)O3)C(C)C(=O)OC(CC)C(C)(O)C(O)C(C)C(=O)C(C)CC2(C)O)OC(C)CC1N(C)C (stereo not given)	nt	nt	nt	-2.3%
O=C(Nc1ccc(Cl)cc1)Nc1cccc(C(=O)O)c1	1µM*	-15.5%	0.5%	-8.2%
CCc1ccc(-n2nc(C)c3c(C(=O)Nc4ccc(Cl)cc4)cc(C)nc32)cc1	-13.4%	-23.0%	4.1%	nt
COc1ccc(-n2c(-c3ccco3)nc3c(cnn3-c3ccc(C)cc3)c2=O)cc1	2.5%	-35.0%	-6.1%	10.5%
Cc1cc(N2CCN(C)CC2)nc2ccc(NC(=S)N3CCCCC3)cc12	10µM*	i	-22.2%	19.0%
NCCCC(N)C(=O)O (stereo not given)	nt	nt	nt	0.1%
COc1ccc(N2CCN(C(=O)c3nc(-c4ccc(Cl)cc4)n4c3CCCCC4)CC2)cc1	-6.5%	-4.2%	-11.7%	nt
CCCCNC(=O)Nc1ccccc1C(=O)NCCC	0.0%	-2.4%[57.5 µM]	-26.1%	-3.9%
CCOC(=O)c1ccc(NC(=S)N(CCCN2CCCC2)Cc2cccs2)cc1	2.82µM*	-12.3%	?	4.7%
CCOc1ccccc1OCCN1CCC(Cc2ccccc2)CC1	?	-25.4%	?	9.5%
COc1ccc2c(Cl)c(-c3nnc(SCC(=O)c4ccccc4)n3C)sc2c1	11.2µM*	-2.9%[57.5 µM]	-25.1%	-1.5%
COc1ccc(-c2nc(-c3ccccc3)c(-c3cc([N+](=O)[O-])ccc3C)[nH]2)cc1OC	5.62µM*	i	-4.1%	5.4%
Cc1ccc2c(CC(=O)Nc3ccc(S(=O)(=O)N4CCCCC4C)cc3)coc2c1 (stereo not given)	11.2µM*	i	-6.3%	nt
COc1cc(Cn2c(=O)sc3ccccc32)ccc1OCCC(C)C	10µM*	-19.8%	2.3%	nt
C(=C\c1ccccc1)/CSc1nnc(-c2ccccc2)n1Cc1ccco1	7.08µM*	-25.4%	-29.8%	7.1%
COc1cc(/C=C2\CCC/C(=C\c3ccc(O)c(OC)c3)C2=O)ccc1O	?	-25.9%	8.91µM*	-3.6%
O=C(N/N=C/c1cc([N+](=O)[O-])ccc1O)c1ccc2c(c1)OCCO2	?	i	3.55µM*	-2.5%
COC(=O)c1ccc(CSc2c(C(C)C)cnc3c2c(=O)n(C)c(=O)n3C)cc1	20.0%	21.7%	-10.9%	nt
Cc1ccc(NC(=O)CN(C)C(=O)c2cccc(S(=O)(=O)N3CCc4ccccc43)c2)cc1	11.2µM*	-18.6%	-7.3%	-6.4%
C=CCNCC(=O)N1N=C(c2ccc3ccccc3c2)CC1c1ccc(OC)cc1 (stereo not given)	12.6µM*	-24.9%	?	20.7%
SMILES	GLP-1R inv ag	PTHR1 agonist	HEK293 tox	GLP-1R agonist
CC(=O)O[C@H]1[C@@H](O)[C@H](O)[C@H](Oc2c(O)c(C)c3c4c2[C@@H](C)CC[C@@H]4[C@@H](C)C[C@H]3C=C(C)C)O[C@H]1C	11.2µM*	i	?	-1.6%
O=C(CC(c1cccs1)N1Cc2ccccc2C1=O)Nc1ccccc1 (stereo not given)	-28.7%	2.4%	-10.4%	3.0%
O=C1CN(C(=O)c2ccc(Br)o2)C(c2ccccc2)c2cc(Br)ccc2N1 (stereo not given)	7.08µM*	-34.0%	-19.3%	-3.8%
CCc1ccc(NC(=O)C(CC)n2c(=O)c(-c3ccccc3NC(C)=O)nc3ccccc32)cc1 (stereo not given)	11.2µM*	i	-23.0%	nt
CC(=O)O[C@@H]1[C@@H](O)[C@@H](O)[C@H](Oc2c(-c3ccc(O)cc3)oc3c(CC=C(C)C)c(O)cc(O)c3c2=O)O[C@H]1C	-22.6%	-21.3%	-9.6%	-4.1%
COc1cccc(NC(=O)CSc2nc3c(sc4ccccc43)c(=O)n2CCCN2CCCC2)c1	10µM*	?	?	14.9%
C=CCNC(=S)NN=C1CCCCCCC1	3.55µM*	-4.0%	?	14.1%
Cc1ccc(C(C(=O)NC2CCCC2)N(C(=O)Cc2cccs2)c2ccc(C)c(C)c2)o1 (stereo not given)	10µM*	i	-28.2%	2.7%
CC1OC(CC(=O)O)CC2=C1C(=O)c1c(O)cccc1C2=O (stereo not given)	?	-43.8%	0.891µM*	-27.9%
CCc1ccc(-n2nc(C)c3c(C(=O)Nc4cccc(C(F)(F)F)c4)cc(C)nc32)cc1	2.24µM*	-43.0%	-26.7%	nt
Cc1ccc(C)n1-n1c(C)nc2sc3c(c2c1=O)CCCCC3	11.2µM*	-3.2%[57.5 µM]	-13.1%	2.1%
O=C(CSc1nnc(-c2ccc(Cl)cc2)n1Cc1ccco1)NCc1ccc2c(c1)OCO2	10µM*	?	-14.7%	-2.8%
COc1ccc(CC(=O)NCc2nc3cccnc3n2Cc2ccc(C)cc2)cc1OC	3.4%	-3.1%	1.7%	nt
Cc1cc(N2CCC(C)CC2)nc(-n2nc(C)cc2C)n1	?	-8.8%	0.794µM*	11.2%
O=C(Nc1c(C(=O)N2CCN(c3ccc(F)cc3)CC2)oc2ccccc12)c1c(F)cccc1F	?	-17.4%	3.0%	-3.8%
CC1(C)CC(NC(=O)N2c3ccccc3Sc3ccccc32)CC(C)(C)N1	5.01µM*	-24.5%	?	0.8%
COc1ccccc1-c1c(C)nn2c(C(F)(F)F)cc(-c3ccccc3)nc12	12.9%	-2.0%	1.4%	nt
O=C(N/N=C/c1ccccc1[N+](=O)[O-])c1ccc2c(c1)OCCO2	-13.8%	-29.4%	-5.9%	11.0%
CCn1nc([N+](=O)[O-])c(C(C#N)c2nc3cc(C(F)(F)F)ccc3s2)c(Cl)c1=O (stereo not given)	0.0%	-16.9%[57.5 µM]	5.01µM*	-22.7%
CSc1ccc(C2c3c(-c4ccccc4O)n[nH]c3C(=O)N2Cc2ccncc2)cc1 (stereo not given)	-19.3%	i	-16.4%	nt
Cc1ccc(C)c(N2CCN(C(=O)C3CCN(c4nc(-c5ccc(C(C)C)cc5)no4)CC3)CC2)c1	?	-22.3%	-7.8%	nt
CCOC(=O)c1[nH]c(C)c(CCC(=O)N2CCN(c3cc(C)ccc3C)CC2)c1C	?	-48.7%	0.0%	nt
COc1ccc(NC(=O)CCCSc2nc(-c3ccco3)cc(C(F)(F)F)n2)c(OC)c1	?	-17.9%	-3.4%	nt
